# Reference: PubChem BioAssay AID1851 (National Center for Advancing Translational Sciences (NCATS), 2009)
# Among all 16,000 compounds or so, about 5,700 (36%) were called active. About 24% were inconclusive and are not listed. Some of the results follow. Values without a mark were called inactive. Calls follow the shape of the dose curve; as a rule, active = well fitted curve in the direction sought with a large enough effect; inconclusive = small, poorly fitted or top-dose-only effect, or effect the other way; inactive = no such curve, though single readings can be large or run the other way.
# Molecular target: Cytochrome P450 1A2 (Homo sapiens) (UniProt P05177)
# Sequence (P05177 whole entry, looked up): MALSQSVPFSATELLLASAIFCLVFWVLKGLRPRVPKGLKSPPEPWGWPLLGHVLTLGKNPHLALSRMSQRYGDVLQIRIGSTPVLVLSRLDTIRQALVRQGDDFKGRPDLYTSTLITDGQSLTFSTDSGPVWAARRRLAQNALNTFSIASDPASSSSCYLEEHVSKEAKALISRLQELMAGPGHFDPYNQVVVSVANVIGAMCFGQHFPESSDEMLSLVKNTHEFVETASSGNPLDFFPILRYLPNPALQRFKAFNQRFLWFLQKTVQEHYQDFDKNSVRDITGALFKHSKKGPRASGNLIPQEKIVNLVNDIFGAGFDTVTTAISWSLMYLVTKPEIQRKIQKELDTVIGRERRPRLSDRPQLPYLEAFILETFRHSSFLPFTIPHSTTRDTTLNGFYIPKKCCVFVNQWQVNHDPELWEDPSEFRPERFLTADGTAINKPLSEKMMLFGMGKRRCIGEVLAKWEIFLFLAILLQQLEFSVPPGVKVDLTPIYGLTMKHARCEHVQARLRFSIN
# Assay: Cytochrome panel assay with activity outcomes
# Conditions: recombinant CYP, pro-luciferin dealkylation, luminescence, p450-cyp1a2; series mostly up to 57.1 µM
# % is scaled to controls: 0 for no effect and ±100 for the full control effect.
SMILES,"activity, negative = inhibition",AC50
COCCN=C1Sc2nc3c(C)cccc3cc2CN1Cc1ccco1,,0.631 µM (active)
Cn1c(Sc2ccc(-c3cccnc3)n2C)ccc1-c1cccnc1,,0.398 µM (active)
O=C(c1ccco1)N1CCN(C(=O)c2nn3cccnc3c2Cl)CC1,,inactive
CN1CCN(NC(=O)c2cccc(F)c2)CC1,,inactive
CS(=O)(=O)c1ccc([C@H](O)[C@H](CO)NC(=O)C(Cl)Cl)cc1,-1.73% [at 25.6 µM],
Cc1cc(C)n(-c2nc(NC(C)C)nc(NC(C)C)n2)n1,,10 µM (active)
C=CCSc1nnc(-c2cc3c(C(F)(F)F)nn(C)c3s2)n1C,,1.12 µM (active)
CC(=O)NCCNc1nc(-c2ccc(N(C)C)cc2)nc2ccccc12,,3.16 µM (active)
COC(=O)c1c(C)nc2ccccc2c1C(=O)O,,inactive
Cn1c(=O)c2c(nc(N3CCN(c4ccccn4)CC3)n2Cc2ccc(Cl)cc2Cl)n(C)c1=O,,inactive
O=c1c(Cc2ccccc2)c(O)nc2n1CCS2,,inactive
O=c1c(-c2ccc(Cl)cc2)nc2cnc(N3CCNCC3)nc2n1Cc1cccs1,,12.6 µM (active)
N#Cc1cccc(-c2nc3cnc(N4CCOCC4)nc3n(C3CC3)c2=O)c1,,2.51 µM (active)
O=C1CN=C(Nc2ccccc2)N1Cc1cccs1,,12.6 µM (active)
CN(C)c1ccc(-c2ccc3ncnc(NC4CC4)c3c2)cc1,,0.2 µM (active)
COc1ccc(/C=N\NC(=O)C2C(=O)NCC2c2ccccc2)cc1O (stereo not drawn),,inactive
CC1(C)CC(NCc2ccc3c(c2)OCO3)CCO1 (stereo not drawn),,inactive
C[C@@H](C(=O)Nc1ccc2ccccc2c1)[C@@H]1C[C@@]1(C)[C@@H](N)c1ccccc1,,15.8 µM (active)
C=CCNc1sc(C(=O)c2ccccc2)c(N)c1C#N,,3.16 µM (active)
CN(Cc1ccco1)c1ncnc2ccc(-c3ccccc3C#N)cc12,,1 µM (active)
COc1cccc(Cn2c(=O)c(CCc3ccccc3)nc3cnc(N(C)C)nc32)c1,,15.8 µM (active)
C/C=C\C[C@H](C)[C@H](O)[C@H]1C(=O)N[C@@H](CC)C(=O)N(C)CC(=O)N(C)[C@@H](CC(C)C)C(=O)N[C@@H](C(C)C)C(=O)N(C)[C@@H](CC(C)C)C(=O)N[C@@H](C)C(=O)N[C@@H](C)C(=O)N(C)[C@@H](CC(C)C)C(=O)N(C)[C@@H](CC(C)C)C(=O)N(C)[C@@H](C(C)C)C(=O)N1C,,inactive
Cc1ccccc1OCC(=O)Nc1sc(C(=O)Nc2cccc(C)c2C)c(C)c1C#N,,inactive
S=C(Nc1ccccc1)Nc1ccc(OCc2ccccc2)cc1,,5.62 µM (active)

SMILES,"activity, negative = inhibition",AC50
COCC(=O)N1CCC2(CCCN(Cc3cc(C(F)(F)F)cc(C(F)(F)F)c3)C2)CC1,,inactive
CCc1ccccc1NC(=S)NCc1ccc2c(c1)OCO2,,5.62 µM (active)
O=S(=O)(NCc1cc(-c2ccc(Cl)cc2)no1)c1ccc(Cl)cc1,,8.91 µM (active)
COc1cccc([C@@H]2Oc3ccc(OC)cc3/C(=N/O[C@@H](C)CN3CCCc4nc(C)c(C)cc43)[C@@H]2O)c1,2.03% [at 11.4 µM],
Clc1ccccc1-c1ccc2ncnc(N3CCNCC3)c2c1,,2 µM (active)
C/C=C\C(=O)N(CC)c1ccccc1C,,inactive
O=S(=O)(c1ccccc1)N1CCC2(CC1)CN(c1ccccn1)C2,,inactive
CCOC(=O)[C@@H](O)Cc1cnc2ccccc2n1,,3.16 µM (active)
CCCCn1c(SCC(=O)N2CCCC2)nc2c1c(=O)n(C)c(=O)n2C,,inactive
Cc1cccc(NC(=O)CCCN2C(=O)c3cccc4cccc(c34)C2=O)c1,,6.31 µM (active)
COc1ccc(Oc2ncc3nc(-c4cccs4)c(=O)n(C)c3n2)cc1,,3.16 µM (active)
O=C(O)c1nc2nc(Cl)c(Cl)nc2[nH]1,-18.2% [at 11.4 µM],
Cc1ccc(OCC(O)CNC(=O)c2ccccc2C(=O)O)cc1 (stereo not drawn),,14.1 µM (active)
C=CCn1c(SCc2ccc(C(=O)Nc3ccccc3)cc2)nnc1-c1ccccc1,,14.1 µM (active)
COc1ccc(/C=C(\C#N)C(N)=O)cc1OC,,3.16 µM (active)
CC(C)CO/N=C1/C[C@@H](O)[C@@H](O)[C@@H]2[C@@H]3C(=O)N(C[C@@H]4CCCO4)C(=O)[C@H]3CC[C@@H]12,-0.346% [at 11.4 µM],
CN(CCO)Cc1ncccc1O,-10% [at 2.29 µM],
O=C(CSCc1c(Cl)cccc1Cl)NCc1cccnc1,,5.01 µM (active)
O=C1CCCC=C1[C@@H](O)C1CCCCC1,-1.29% [at 11.4 µM],
Cc1ccccc1-c1cc(N(C)C)ncn1,,2 µM (active)
Cc1cc(CNC(=O)[C@H]2C[C@@H]2[C@H](NP(=O)(c2ccccc2)c2ccccc2)c2ccccc2)nn1C,,inactive
CNc1nc(Cl)nc(NC(C)(C)C)n1,,8.91 µM (active)
COc1ccc(/C=C(/C#N)C(=O)NC2CCCCC2)cc1Br,,inactive
O=C(NNS(=O)(=O)c1cc(Cl)cc(Cl)c1)c1sccc1-n1cccc1,,2 µM (active)

SMILES,"activity, negative = inhibition",AC50
CN(C)C(=O)CN(c1ccc2c(c1)OCO2)S(C)(=O)=O,,inactive
COc1ccccc1CN1CC[C@@]2(CCCN(C(C)=O)C2)C1,,inactive
COc1ccc(C(=O)N2CCC3(CCN(C(=O)Nc4cccc(F)c4)CC3)CC2)cc1,,inactive
CCOC(=O)c1sc2nc3c(cc2c1N)COC(C)(CC)C3 (stereo not drawn),,25.1 µM (active)
COc1cccc(C(=O)Nc2nc3c(s2)CN(C)CC3)c1,,12.6 µM (active)
CN(C)CCC[C@@]1(c2ccc(F)cc2)OCc2cc(C#N)ccc21,,inactive
COc1ccc(C2c3c(ncn(CCN4CCOCC4)c3=N)Oc3ccc4ccccc4c32)cc1OC (stereo not drawn),,inactive
Cc1ccc(OCC(=O)NC2=NCCS2)cc1,,8.91 µM (active)
O=C(c1cccc(F)c1)N1CCC2(CCCN(c3ccc(-c4ccccc4)cc3)C2)CC1,,15.8 µM (active)
CCOC(=O)C1CCCN(C(=O)c2sc3nc(-c4ccc(OC)cc4)cn3c2C)C1 (stereo not drawn),,20 µM (active)
CO[C@H]1COC(=O)[C@@H](Cc2ccccc2)NC(=O)[C@@H](C)COC(=O)CCC[C@@H]1C,-3.47% [at 11.4 µM],
CCN1CCCC1CNC(=O)CCNC(=O)c1cc(OC)c(OC)c(OC)c1 (stereo not drawn),,inactive
O=C1/C(=C/c2cccnc2)SC(=S)N1Cc1ccco1,,0.501 µM (active)
Nc1nc2ncc(CNc3ccc(C(=O)N[C@@H](CCC(=O)O)C(=O)O)cc3)nc2c(=O)[nH]1,,inactive
O=C(O)[C@@H](O)[C@@H](O)[C@@H](O[C@H]1O[C@@H](CO)[C@@H](O)[C@@H](O)[C@@H]1O)[C@@H](O)CO,,inactive
Cc1cc2c(ncn2Cc2ccccc2)c([N+](=O)[O-])c1C,,5.62 µM (active)
COCCn1c(=O)cnc2cnc(Nc3ccccc3)nc21,,1 µM (active)
Cc1ccc(-n2c(=O)c3sccc3n(CC(=O)NCc3ccco3)c2=O)cc1F,,inactive
O=C(c1ccco1)N1CCC[C@@]2(CCN(c3ccncc3)C2)C1,,12.6 µM (active)
CC(C)(C)NC(=O)C(Cc1ccccc1)NS(=O)(=O)c1ccc2c(c1)CCC(=O)N2 (stereo not drawn),,inactive
Cc1cc(C)n(C(=O)c2cc3c(s2)CCCC3)n1,,0.282 µM (active)
CN(C)S(=O)(=O)c1ccc2c(c1)/C(=C/c1cc3c([nH]1)CCCC3)C(=O)N2,,0.316 µM (active)
COc1ccc(-n2c(=O)c(-c3ccccc3)nc3cnc(N4CCNCC4)nc32)cc1,,15.8 µM (active)
Cc1ccc2nc(SCc3nc4c(cnn4-c4ccccc4)c(=O)[nH]3)[nH]c2c1,,12.6 µM (active)

SMILES,"activity, negative = inhibition",AC50
O=C(Cc1ccccc1)Nc1nc(=O)c2ccccc2s1,,2.24 µM (active)
CCON=C1C(C)(C)C(C)(C)C(C)(C)C1(C)C,-12% [at 11.4 µM],
O=C(Nc1cccc(C(=O)Nc2ccc(S(=O)(=O)O)c3cc(S(=O)(=O)O)cc(S(=O)(=O)O)c23)c1)Nc1cccc(C(=O)Nc2ccc(S(=O)(=O)O)c3cc(S(=O)(=O)O)cc(S(=O)(=O)O)c23)c1,,inactive
O=C(/C=C/c1ccc(Cl)cc1)NCCN1CCOCC1,,inactive
CCCCCn1c(SCc2ccncc2)nc2cc(C(=O)NCc3ccco3)ccc2c1=O,,4.47 µM (active)
C[C@@H](C(=O)Nc1ccc2ccccc2c1)[C@@H]1C[C@@]1(C)[C@@H](NC(=O)Oc1ccc(F)cc1)c1ccccc1,,inactive
COc1ccc(CCNC(=O)CCN2C(=O)C(C)Oc3ccc(C)cc32)cc1OC (stereo not drawn),,inactive
CCn1c(CNC(=O)COc2ccc(C(C)C)cc2)nnc1SCC(=O)Nc1cc(F)ccc1C,,inactive
Cc1ccc(-c2ccc(=O)n(CC(=O)NCCN3CCCCC3C)n2)cc1 (stereo not drawn),,inactive
CC(C)C[C@H]1C(=O)N2CCC[C@@H]2[C@]2(O)O[C@](NC(=O)[C@H]3C=C4c5cccc6[nH]c(Br)c(c56)C[C@H]4N(C)C3)(C(C)C)C(=O)N12,-20.7% [at 25.6 µM],
N#Cc1cccc(-c2cncnc2-n2ccnc2)c1,,15.8 µM (active)
O=C(Nc1cccnc1)c1ccc(COc2cc(Cl)ccc2Cl)o1,,0.794 µM (active)
Cc1ccc(C(=O)COC(=O)CNC(=O)C(c2ccccc2)c2ccccc2)cc1[N+](=O)[O-],,inactive
CC(=O)NCCNc1nc(-c2ccc3c(c2)OCO3)nc2ccccc12,,2.51 µM (active)
Cc1cccc(CNc2cc(-c3cccc(NS(C)(=O)=O)c3)ncn2)c1,,10 µM (active)
CC(C)CO/N=C1/C[C@@H](O)[C@@H](O)[C@@H]2[C@@H]3C(=O)N([C@@H](C)c4ccccc4)C(=O)[C@H]3CC[C@@H]12,-9.02% [at 11.4 µM],
O=C(Nc1ccc(Cl)cc1)NC1CCCCC1,,inactive
CN(C(=O)c1c(O)c2ccccc2n(C)c1=O)c1ccccc1,,inactive
Cc1ccc(C(=O)NCCNc2ccc(Cl)cc2[N+](=O)[O-])o1,,2 µM (active)
Cc1ccc(S(=O)(=O)N[C@@H]2COC(=O)C/C=C\[C@H](C)COC(=O)N[C@@H](C)C(=O)C/C=C\[C@H]2C)cc1,-0.145% [at 11.4 µM],
N[C@@H](Cc1[nH]nc2ccccc12)C(=O)O,-19.1% [at 11.4 µM],
